For four compounds, AC50 and outcome results are on record in PubChem BioAssay (EPA / NIEHS).

Experiment [1] can be described thus: ATG_DR4_LXR_CIS: Attagene CIS-FACTORIAL HepG2 Assay for human Liver X Receptor (LXR), DR4 submotif (AID 2282929). The conditions noted are these: HepG2 Attagene DR4 cis-reporter, mRNA transcription; AC50: actives raise or lower the signal unless noted; outcome: actives raise or lower the signal unless noted. The essentials: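 HepG2 cells transiently transfected with cis-promoter-driven multiplexed reporter units (DR4 element) were dosed for 24 h. Reporter mRNA was quantified by RT-PCR, fluorescent primer extension, HpaI digestion and capillary electrophoresis; bidirectional fitting versus DMSO baseline.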

The target of experiment [2] is Aryl hydrocarbon receptor (Homo sapiens) (UniProt P35869). In words: ATG_Ahr_CIS: Attagene CIS-FACTORIAL HepG2 Assay for human Aryl Hydrocarbon Receptor (Ahr) (AID 2282930). The conditions noted are these: HepG2 AhR cis-factorial reporter transcription; actives raise or lower the signal. The essentials:
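HepG2 cells transiently transfected with cis-element-driven multiplexed reporter transcription units; endogenous transcription factor activity measured as reporter mRNA 24 h after dosing. RT-PCR, 6-FAM labelling, HpaI digestion, capillary electrophoresis; bidirectional fitting versus DMSO baseline.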

Experiment [3] is described as follows: ATG_AP_1_CIS: Attagene CIS-FACTORIAL HepG2 Assay for human Activator Protein 1 (AP-1) (AID 2282931). Conditions: HepG2 Attagene cis-factorial AP-1 reporter mRNA; actives raise or lower the signal. The procedure, abridged:
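HepG2 cells transiently transfected with cis-element-driven multiplex reporter units; 24 h compound exposure. Reporter mRNA quantified by RT-PCR, FAM-labelled fragments resolved by capillary electrophoresis; bidirectional fit versus DMSO baseline.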

The nature of experiment [4]: ATG_AP_2_CIS: Attagene CIS-FACTORIAL HepG2 Assay for human Activator Protein 2 (AP-2) (AID 2282932). The conditions noted are these: HepG2 AP-2 cis-reporter, Attagene transcription factor profiling; AC50: actives raise or lower the signal unless noted; outcome: actives raise or lower the signal unless noted. The essentials: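 Cells (HepG2) transfected with promoter-driven reporter constructs, treated 24 h. Total RNA reverse-transcribed, reporter cDNA PCR-amplified, FAM-labelled by primer extension, digested, resolved by capillary electrophoresis. Activity fitted both directions versus DMSO.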

The nature of experiment [5]: ATG_BRE_CIS: Attagene CIS-FACTORIAL HepG2 Assay for human Bone Morphogenetic Protein (BMP) Response Element (BRE) (AID 2282933). Conditions: HepG2 BMP response element reporter, Attagene transcription factor profiling; actives raise or lower the signal. The procedure, abridged: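 Fluorescence-labelled reporter cDNA fragments, separated by capillary electrophoresis, gave the signal for this component of a 52-readout multiplex. HepG2 cells were transfected, exposed to chemicals for 24 h, and compared with DMSO using bidirectional fitting.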

Experiment [6] concerns the target Retinoic acid receptor alpha (Homo sapiens) (UniProt P10276). In words: ATG_DR5_RAR_CIS: Attagene CIS-FACTORIAL HepG2 Assay for human Retinoic Acid Receptor Alpha (RARE), DR5 submotif (AID 2282934).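 As to AC50: reporter responds to endogenous RAR alpha beta and gamma in HepG2 not RARA alone.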 The conditions noted are these: HepG2 Attagene cis-factorial RARE DR5 reporter, mRNA; actives raise or lower the signal. The essentials:
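HepG2 cells transiently transfected with multiplexed reporter units under cis (DR5 RARE) promoters, so endogenous transcription factor activity is measured. After 24 h compound exposure, reporter mRNA is quantified by RT-PCR with fluorescent labelling and capillary electrophoresis; bidirectional fitting versus DMSO.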

Experiment [7] has as its target Transcription factor E2F1 (Homo sapiens) (UniProt Q01094). Put plainly: ATG_E2F_CIS: Attagene CIS-FACTORIAL HepG2 Assay for human E2F Transcription Factor 1 (AID 2282935). Conditions: HepG2 Attagene cis-reporter, E2F reporter RNA transcripts; actives raise or lower the signal. The essentials:
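First, HepG2 cells were transfected with reporter transcription units. Next, they were dosed for 24 h. Then RNA was isolated, converted to cDNA, PCR-amplified, FAM-labeled, HpaI-digested and analyzed by capillary electrophoresis.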

A short description of experiment [8]: ATG_E_Box_CIS: Attagene CIS-FACTORIAL HepG2 Assay for human Enhancer Box (E-box) (AID 2282936). Conditions: HepG2 E-box cis-reporter transcription, actives raise or lower the signal. The essentials:
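Endogenous transcription factor activity was sensed in human HepG2 liver cells through transfected cis-promoter reporter units. After 24 h of dosing, total RNA was reverse-transcribed and reporter cDNA resolved by capillary electrophoresis.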

Experiment [9] can be described thus: ATG_M_61_CIS: Attagene CIS-FACTORIAL HepG2 Assay for M61 Transcription Factor (Internal Marker) (AID 2282937). Conditions: HepG2 Attagene CIS-FACTORIAL M61 internal marker reporter; actives raise or lower the signal. The procedure, abridged: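 HepG2 cells transiently transfected with cis-element-driven multiple reporter transcription units, dosed for 24 h. Reporter mRNA measured by RT-PCR, 6-FAM primer-extension labelling, HpaI digestion and capillary electrophoresis; bidirectional fit versus DMSO baseline.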

A short description of experiment [10]: ATG_EGR_CIS: Attagene CIS-FACTORIAL HepG2 Assay for human Early Growth Response 1 (EGR1) (AID 2282938). Conditions: HepG2 Attagene CIS-FACTORIAL EGR reporter mRNA; actives raise or lower the signal. The procedure, abridged:
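HepG2 cells transiently transfected with cis-promoter-driven multiplexed reporter transcription units; reporter mRNA measured 24 h after compound dosing by RT-PCR, 6-FAM primer extension, HpaI digestion and capillary electrophoresis. Bidirectional fit versus DMSO baseline.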

Experiment [11] can be described thus: ATG_ERE_CIS: Attagene CIS-FACTORIAL HepG2 Assay for Estrogen Response Element (ERE) (AID 2282940). The conditions noted are these: HepG2 ERE cis-reporter, Attagene RNA transcript; actives raise or lower the signal. The essentials:
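After a 24 h chemical treatment, RNA from reporter-transfected HepG2 cells is reverse-transcribed, PCR-amplified and fluorescently labelled. Fragments separated by capillary electrophoresis give reporter signal; DMSO serves as negative control.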

Experiment [12] in a line: ATG_Ets_CIS: Attagene CIS-FACTORIAL HepG2 Assay for human Erythroblast Transformation Specific (ETS) (AID 2282941). Conditions: HepG2 ETS cis-reporter transcription; AC50: actives raise or lower the signal unless noted; outcome: actives raise or lower the signal unless noted. The procedure, abridged:
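RT-PCR/capillary electrophoresis fluorescence read-out of reporter mRNA; HepG2 transient multi-reporter transfection; 24 h compound exposure; gain or loss of signal fitted bidirectionally relative to DMSO.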

Experiment [13] deals with Hepatocyte nuclear factor 3-beta (Homo sapiens) (UniProt Q9Y261). In words: ATG_FoxA2_CIS: Attagene CIS-FACTORIAL HepG2 Assay for human Forkhead box A2 (FOXA2) (AID 2282942). The conditions noted are these: HepG2 cis-reporter transcription factor activity, 24 h; actives raise or lower the signal. The essentials: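 HepG2 cells transiently transfected with multiple cis-regulated reporter transcription units, dosed for 24 h. Reporter mRNA measured by RT-PCR, 6-FAM labelling, HpaI digestion and capillary electrophoresis; bidirectional fitting against DMSO baseline.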
Chain of Hepatocyte nuclear factor 3-beta (Homo sapiens) (Q9Y261 whole entry, looked up): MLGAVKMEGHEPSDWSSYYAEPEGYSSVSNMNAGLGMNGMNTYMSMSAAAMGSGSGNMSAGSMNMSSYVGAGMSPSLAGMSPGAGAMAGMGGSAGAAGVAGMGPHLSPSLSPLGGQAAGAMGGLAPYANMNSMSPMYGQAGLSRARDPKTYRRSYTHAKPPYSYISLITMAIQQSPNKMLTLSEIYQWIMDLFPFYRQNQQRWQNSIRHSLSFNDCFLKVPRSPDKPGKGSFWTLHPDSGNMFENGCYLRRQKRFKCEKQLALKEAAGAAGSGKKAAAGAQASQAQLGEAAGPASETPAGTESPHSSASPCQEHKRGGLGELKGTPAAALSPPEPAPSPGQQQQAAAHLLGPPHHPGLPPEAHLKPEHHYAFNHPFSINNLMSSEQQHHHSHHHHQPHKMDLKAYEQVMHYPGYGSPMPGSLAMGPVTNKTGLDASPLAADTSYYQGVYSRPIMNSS

A short description of experiment [14]: ATG_FoxO_CIS: Attagene CIS-FACTORIAL HepG2 Assay for human Forkhead box O (FoxO) (AID 2282943). Conditions: HepG2 Attagene cis-reporter, FoxO element, mRNA; actives raise or lower the signal. The essentials: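 HepG2 cells transiently transfected with cis-promoter-driven multiple reporter transcription units; 24 h after chemical dosing, reporter mRNA quantified by RT-PCR, fluorescent primer extension, HpaI digestion and capillary electrophoresis. Bidirectional fitting versus DMSO baseline.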

A short description of experiment [15]: ATG_GATA_CIS: Attagene CIS-FACTORIAL HepG2 Assay for human GATA Binding Protein (AID 2282944). Conditions: HepG2 GATA cis-element reporter, Attagene multiplex mRNA; actives raise or lower the signal. The essentials:
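Cells: HepG2, transiently transfected with cis-regulated reporter transcription units. Exposure: 24 h. Detection: RT-PCR plus capillary electrophoresis of FAM-labeled fragments. Analysis: bidirectional, DMSO as baseline.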

A short description of experiment [16]: ATG_GLI_CIS: Attagene CIS-FACTORIAL HepG2 Assay for human Zinc Finger Protein GLI1 (AID 2282945). The conditions noted are these: HepG2, Attagene cis-factorial reporter mRNA, GLI element; actives raise or lower the signal. The essentials:
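HepG2 cells transiently transfected with cis-promoter multiplexed reporter units report endogenous transcription factor activity. After 24 h chemical exposure, reporter mRNA was quantified by RT-PCR, 6-FAM labelling, HpaI digestion and capillary electrophoresis, with bidirectional fitting against DMSO.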

In experiment [17] the target is Bile acid receptor (Homo sapiens) (UniProt Q96RI1). Put plainly: ATG_IR1_CIS: Attagene CIS-FACTORIAL HepG2 Assay for human Nuclear Receptor Subfamily 1 Group H Member 4 (NR1H4), IR1 submotif (AID 2282946). The conditions noted are these: IR1 reporter transcription, actives raise or lower the signal. The essentials: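 Readout: reporter transcript levels by RT-PCR with fluorescent capillary electrophoresis, from HepG2 cells transiently transfected with multiplexed cis-regulated reporters and dosed 24 h. Gain- or loss-of-signal fitted versus DMSO negative control.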
Chain of Bile acid receptor (Homo sapiens) (Q96RI1 whole entry, looked up): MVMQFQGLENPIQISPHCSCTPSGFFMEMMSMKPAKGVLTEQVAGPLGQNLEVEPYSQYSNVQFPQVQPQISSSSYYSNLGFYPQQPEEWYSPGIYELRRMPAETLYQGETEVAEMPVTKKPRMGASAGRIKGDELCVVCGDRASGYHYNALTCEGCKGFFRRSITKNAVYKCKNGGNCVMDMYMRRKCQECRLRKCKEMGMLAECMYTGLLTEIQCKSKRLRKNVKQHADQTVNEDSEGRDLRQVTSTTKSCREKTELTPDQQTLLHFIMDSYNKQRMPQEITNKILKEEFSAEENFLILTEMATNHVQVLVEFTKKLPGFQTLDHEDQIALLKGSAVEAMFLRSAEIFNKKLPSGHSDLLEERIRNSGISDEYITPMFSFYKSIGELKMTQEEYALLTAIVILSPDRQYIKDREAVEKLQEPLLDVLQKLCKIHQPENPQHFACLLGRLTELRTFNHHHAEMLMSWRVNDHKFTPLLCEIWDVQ

The nature of experiment [18]: ATG_GRE_CIS: Attagene CIS-FACTORIAL HepG2 Assay for human Glucocorticoid Response Elements (GRE) (AID 2282947). The conditions noted are these: HepG2 GRE cis-reporter, Attagene multiplex mRNA; AC50: actives raise or lower the signal unless noted; outcome: actives raise or lower the signal unless noted. The essentials: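 Cells (HepG2) bearing transfected cis-promoter reporter transcription units were treated with chemical for 24 hours. Reporter mRNA was measured via RT-PCR with capillary electrophoresis, and activity was fitted in both directions relative to DMSO.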

The nature of experiment [19]: ATG_ISRE_CIS: Attagene CIS-FACTORIAL HepG2 Assay for human Interferon Regulatory Factor 1 (IRF1) binding to an Interferon-Stimulated Response Element (ISRE) (AID 2282948). Conditions: HepG2 ISRE cis-reporter (Attagene), mRNA transcription readout; actives raise or lower the signal. The procedure, abridged:
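Read-out: fluorescent RT-PCR products resolved by capillary electrophoresis, reporting endogenous transcription factor activity via ISRE-driven reporter mRNA in transfected HepG2 cells dosed for 24 h; gain or loss fitted relative to DMSO.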

Experiment [20] in a line: ATG_M_19_CIS: Attagene CIS-FACTORIAL HepG2 Assay for M19 Transcription Factor (Internal Marker) (AID 2282939). Conditions: HepG2 Attagene CIS-FACTORIAL M19 internal marker reporter; actives raise or lower the signal. The procedure, abridged: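 HepG2, MRTU transient transfection, 24 h dosing. Total RNA → RT-PCR → 6-FAM primer extension → HpaI digest → CE fluorescence. Bidirectional curve fit, DMSO negative control.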

The source made the active and inactive calls. The calls were made as follows: active = hit-call score of the fitted dose curve at least 0.9, where 1 is the maximum; inactive = score below 0.9.

Chain of Retinoic acid receptor alpha (Homo sapiens) (P10276 whole entry, looked up): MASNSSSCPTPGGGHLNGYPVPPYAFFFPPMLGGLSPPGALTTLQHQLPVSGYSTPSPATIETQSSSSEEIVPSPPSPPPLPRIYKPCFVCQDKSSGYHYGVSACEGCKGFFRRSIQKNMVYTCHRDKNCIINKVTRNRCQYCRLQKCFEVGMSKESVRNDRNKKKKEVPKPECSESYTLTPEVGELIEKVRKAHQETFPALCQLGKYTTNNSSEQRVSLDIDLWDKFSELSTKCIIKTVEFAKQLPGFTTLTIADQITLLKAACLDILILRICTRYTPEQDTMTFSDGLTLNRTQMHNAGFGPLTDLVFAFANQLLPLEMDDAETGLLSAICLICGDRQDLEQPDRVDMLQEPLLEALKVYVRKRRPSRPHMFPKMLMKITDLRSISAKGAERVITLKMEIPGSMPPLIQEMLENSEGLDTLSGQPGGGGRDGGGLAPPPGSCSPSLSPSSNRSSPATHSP
Chain of Transcription factor E2F1 (Homo sapiens) (Q01094 whole entry, looked up): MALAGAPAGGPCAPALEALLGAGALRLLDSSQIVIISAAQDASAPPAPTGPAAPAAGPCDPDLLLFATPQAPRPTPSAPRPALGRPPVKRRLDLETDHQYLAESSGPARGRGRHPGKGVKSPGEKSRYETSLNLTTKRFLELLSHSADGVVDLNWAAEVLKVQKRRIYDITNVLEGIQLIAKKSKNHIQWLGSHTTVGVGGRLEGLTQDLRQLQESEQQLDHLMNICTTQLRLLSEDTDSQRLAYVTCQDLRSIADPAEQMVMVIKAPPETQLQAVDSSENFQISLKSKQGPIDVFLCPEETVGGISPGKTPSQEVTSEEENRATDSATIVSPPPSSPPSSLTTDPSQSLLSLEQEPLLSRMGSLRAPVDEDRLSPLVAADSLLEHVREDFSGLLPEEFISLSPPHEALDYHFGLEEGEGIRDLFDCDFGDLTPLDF
Chain of Aryl hydrocarbon receptor (Homo sapiens) (P35869 whole entry, looked up): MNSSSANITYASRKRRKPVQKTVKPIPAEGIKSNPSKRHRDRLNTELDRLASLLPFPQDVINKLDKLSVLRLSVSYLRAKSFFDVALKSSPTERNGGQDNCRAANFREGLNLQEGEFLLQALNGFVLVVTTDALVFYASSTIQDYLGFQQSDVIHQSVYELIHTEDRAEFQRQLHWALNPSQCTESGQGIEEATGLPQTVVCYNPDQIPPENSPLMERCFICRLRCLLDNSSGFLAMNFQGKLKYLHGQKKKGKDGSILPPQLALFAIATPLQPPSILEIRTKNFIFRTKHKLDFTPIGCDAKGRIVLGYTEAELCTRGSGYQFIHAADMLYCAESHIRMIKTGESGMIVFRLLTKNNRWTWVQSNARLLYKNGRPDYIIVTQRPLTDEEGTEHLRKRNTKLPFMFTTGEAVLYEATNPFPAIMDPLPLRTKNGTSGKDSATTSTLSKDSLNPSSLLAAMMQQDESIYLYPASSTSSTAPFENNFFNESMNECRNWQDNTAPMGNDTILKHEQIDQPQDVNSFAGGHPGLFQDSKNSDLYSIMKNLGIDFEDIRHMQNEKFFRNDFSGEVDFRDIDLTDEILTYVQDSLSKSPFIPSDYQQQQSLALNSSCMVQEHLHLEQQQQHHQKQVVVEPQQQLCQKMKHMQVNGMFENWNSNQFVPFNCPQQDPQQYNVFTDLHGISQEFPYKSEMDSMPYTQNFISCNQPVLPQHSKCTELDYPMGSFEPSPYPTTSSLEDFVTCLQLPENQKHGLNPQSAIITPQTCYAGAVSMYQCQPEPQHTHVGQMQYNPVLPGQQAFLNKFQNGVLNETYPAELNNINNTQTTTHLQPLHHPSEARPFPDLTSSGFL

As to `O=C(Nc1ccc(Cl)c(Cl)c1)c1cc(Cl)cc(Cl)c1O`, the AC50 (usually the concentration at which the activity in the assay is half-maximal) was 28.6 µM (active) in experiment [1]; 0.0441 µM (active) in experiment [2]; 2.07 µM (active) in experiment [4]; 0.695 µM (active) in experiment [5]; 1.37 µM (active) in experiment [6]; 8.8 µM (active) in experiment [10]. The AC50 in experiment [13] was 0.502 µM (active); in [16] it was 50.6 µM (active); in [17], 52.4 µM (active); in [19] it was 33.4 µM (active). Further, the result in experiment [3], in experiment [7], in [8], in [9], in experiment [11] and in experiment [12] was inactive. In addition, the compound was called inactive in experiment [14], in experiment [15] and in experiment [18].
For `CN(C)CCOC(c1ccccc1)c1ccccc1`, the AC50 was 150 µM (active) in experiment [1], 64 µM (active) in [2], 60.6 µM (active) in [8] and 100 µM (active) in experiment [19]. For the same compound, the result in [3], in experiment [4], in experiment [5], in [6], in experiment [7] and in experiment [9] was inactive. Also, the compound was called inactive in experiment [10], in experiment [11], in experiment [12], in experiment [13], in [14] and in experiment [15]. Moreover, the outcome in [16] and in experiment [18] was inactive.
For `Nc1cc(Cl)c(-c2cc(Cl)c(N)cc2Cl)cc1Cl`, the AC50 is 2.65 µM (active) in [1], 3.81 µM (active) in experiment [3] and 21 µM (active) in experiment [5]. For the same compound, the compound was classed as inactive in experiment [2], in experiment [4], in experiment [6], in [7], in [8] and in experiment [9]. Further, the outcome in experiment [10], in experiment [20], in experiment [11], in experiment [12], in [14] and in experiment [15] was inactive. Further, the call in experiment [16] and in [19] was inactive.
Consider `CCCCCCC(C)(C)C(=O)O`, for which the outcome in experiment [1], in experiment [2], in experiment [4], in experiment [5], in experiment [6] and in experiment [7] was inactive. Besides, the outcome in experiment [8], in [9], in experiment [12], in experiment [13], in experiment [14] and in [15] was inactive. Further, the compound was called inactive in [16], in experiment [18] and in [19]. Also, the AC50 was 137 µM (active) in experiment [3], 130 µM (active) in experiment [10] and 27.6 µM (active) in [11].
